Activity calls are given as the source filed them. How the source made its calls: active means hit-call score of the fitted dose curve at least 0.9, where 1 is the maximum; inactive means score below 0.9.

The source of these data is PubChem BioAssay (EPA / NIEHS).

A short description of test [1]: APR_HepG2_CellCycleArrest_24hr: Apredica 24-hour HepG2 Assay for Cell Cycle Arrest (AID 2282905).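 Further: cell cycle arrest scored as ratio of 2N to 4N nuclear DNA content.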 Particulars: imaging, actives raise or lower the signal. The method in brief:
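Compounds at 0.39–200 uM (0.5% DMSO) for 24 h, then fixed and Hoechst 33342 stained. Cell-cycle analysis of nuclear DNA content by high-content imaging, fitted bidirectionally versus DMSO.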

Test [2] can be described thus: APR_HepG2_NuclearSize_24hr: Apredica 24-hour HepG2 Assay for Nuclear Size (AID 2282907). Particulars: high-content imaging, actives raise or lower the signal. The method in brief:
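HepG2 cells exposed 24 h to compounds at 0.39–200 uM (0.5% DMSO), fixed, Hoechst 33342 stained and imaged at 20x; nuclear diameter measured by automated image analysis, fitted bidirectionally against DMSO controls.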

Test [3] in a line: APR_HepG2_CellLoss_24hr: Apredica 24-hour HepG2 Assay for Cell Loss (AID 2282908).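 On AC50: fit in both directions so a hit may be cell loss or gain.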 Particulars: high-content imaging. Summed up:
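HepG2 cells exposed 24 hr to 0.39–200 uM compound in duplicate at 0.5% v/v final DMSO. Cells fixed in 3.7% formaldehyde and Hoechst 33342-stained. Cell number came from nuclear imaging at 20x. Bidirectional fit versus DMSO.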

The nature of test [4]: APR_HepG2_MicrotubuleCSK_24hr: Apredica 24-hour HepG2 Assay for Microtubule CSK Stabilty (AID 2282909). Particulars: HepG2 microtubule cytoskeleton imaging, actives raise or lower the signal. Summed up:
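HepG2 cells were treated 24 hr with compound at 0.39–200 uM in duplicate (0.5% DMSO final), then fixed and permeabilized. Alpha-tubulin immunofluorescence was imaged by high-content microscopy, with bidirectional fitting against DMSO and taxol as positive control.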

Test [5] can be described thus: APR_HepG2_MitoticArrest_24hr: Apredica 24-hour HepG2 Assay for Mitotic Arrest (AID 2282910). Particulars: high-content imaging, actives raise or lower the signal. Summed up:
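HepG2 human liver cells were exposed to compounds at 0.39–200 uM (10 concentrations, duplicate) in 0.5% v/v DMSO for 24 hr, then fixed and immunostained for phospho-histone H3 with Hoechst 33342. Mitotic arrest came from HCS fluorescent imaging, fitted bidirectionally against DMSO.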

The nature of test [6]: APR_HepG2_MitoMembPot_24hr: Apredica 24-hour HepG2 Assay for Mitochondrial Membrane Potential (AID 2282911). Particulars: imaging, actives raise or lower the signal. The method in brief:
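Human hepatoma HepG2 cultures received ten compound concentrations up to 200 uM for 24 hr. Membrane-potential dye signal, captured by automated fluorescence microscopy, was scored for gain or loss against DMSO controls.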

Test [7] can be described thus: APR_HepG2_MitoMass_24hr: Apredica 24-hour HepG2 Assay for Mitochondrial Mass (AID 2282912). Particulars: high-content imaging, actives raise or lower the signal. The method in brief:
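HepG2 cells exposed 24 hr to 0.39–200 uM compound, 0.5% v/v DMSO, in duplicate. Stained before fixation with 250 nM MitoTracker Red CMXRos for 30 min, then imaged at 20x with Hoechst nuclei. Fitted in both directions against DMSO.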

Test [8] can be described thus: APR_HepG2_p53Act_24hr: Apredica 24-hour HepG2 Assay for p53 Activation (AID 2282913).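 Further: p53 protein immunofluorescence averaged per cell in HepG2 with Hoechst nuclei.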 Particulars: high-content imaging, actives raise or lower the signal. Summed up: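 Automated fluorescence imaging quantifies p53 immunostaining in HepG2 cells after a 24 hr exposure (0.39–200 uM, duplicate, 0.5% DMSO). Nuclei are located by Hoechst 33342 staining.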
Test [9] is described as follows: APR_HepG2_CellCycleArrest_72hr: Apredica 72-hour HepG2 Assay for Cell Cycle Arrest (AID 2282914). The note with it: high-content imaging, actives raise or lower the signal. The method in brief:
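Cell cycle arrest in HepG2 was scored from nuclear DNA content after 72 hr compound treatment (0.39–200 uM). Activity, either gain or loss, was fitted against the DMSO baseline.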

Test [10] is described as follows: APR_HepG2_CellLoss_72hr: Apredica 72-hour HepG2 Assay for Cell Loss (AID 2282915). Particulars: high-content imaging. Summed up:
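HepG2 cells were exposed for 72 hr to compounds at 0.39–200 uM (ten concentrations, duplicate) in 0.5% v/v final DMSO. Nuclei were stained with Hoechst 33342 after 3.7% formaldehyde fixation, imaged at 20x, and counted; fits bidirectional versus DMSO.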

In the case of `COCCOc1cc2cc(C(=O)NC3CCN(C(C)C)CC3)n(CC(=O)Nc3ccc(Cl)cn3)c2cn1`, the call in test [1], in test [2], in test [4], in test [6], in test [8] and in test [9] was inactive. The AC50 was 74 µM (active) in test [3], 89.4 µM (active) in test [5], 93.1 µM (active) in test [7] and 93.1 µM (active) in [10].
Turning to `CCCCCCCCCCCCc1ccccc1`, the compound was called inactive in test [1], in test [2], in test [3], in [4], in test [5] and in test [6]. Also, the result in test [7], in [8] and in test [10] was inactive.
With `CC/C(=C\C(=N/O)C(N)=O)C(C)[N+](=O)[O-]` (stereo unspecified), the compound was classed as inactive in test [1], in test [2], in test [3], in test [4], in test [5] and in [6]. For the same compound, the compound was called inactive in [7], in [8], in test [9] and in [10].
Take `O=c1n(CC2CO2)c(=O)n(CC2CO2)c(=O)n1CC1CO1` (stereo unspecified): the AC50 in test [1] is 0.225 µM (active); in test [3] it was 1.8 µM (active); in test [4], 24.4 µM (active); in test [5] it was 27.8 µM (active); in [7], 50 µM (active); in test [8], 11.3 µM (active). For the same compound, the results for the AC50 in test [9] and in test [10] were 0.224 µM (active) and 10.7 µM (active), respectively. The call in [2] and in [6] was inactive.
In the case of `CC(=O)OC[C@H]1O[C@@](COC(C)=O)(O[C@H]2O[C@H](COC(C)=O)[C@@H](OC(C)=O)[C@H](OC(C)=O)[C@H]2OC(C)=O)[C@@H](OC(C)=O)[C@@H]1OC(C)=O`, the outcome in test [1], in test [2], in test [3], in [4], in [5] and in test [6] was inactive. Moreover, the outcome in test [7], in test [8], in test [9] and in test [10] was inactive.
Turning to `Cc1c(-c2cccnc2)c2ccccc2n1CCCCC(=O)O`, the outcome in test [1], in [2], in [3], in [4], in [5] and in test [6] was inactive. The result in test [7], in test [8], in [9] and in test [10] was inactive.
On to `CCCC(=O)OCC`, for which the compound was classed as inactive in [1], in [2], in [3], in test [4], in [5] and in test [6]. For the same compound, the call in [7], in [8], in [9] and in [10] was inactive.
With `COc1ccc(-n2nc(C(F)F)cc2-c2ccc(S(C)=O)cc2)cc1` (stereo unspecified), the AC50 in [1] was 49.5 µM (active); in [6] it was 5.03 µM (active); in [10], 72.8 µM (active). Moreover, the compound was classed as inactive in [2], in [3], in test [4], in test [5], in test [7] and in test [8]. In addition, the compound was classed as inactive in test [9].
Turning to `O=C(NS(=O)(=O)/C=C/c1ccccc1)c1ccc(F)cc1Cl`, the result in test [1], in test [2], in [3], in [4], in test [5] and in [6] was inactive. The compound was called inactive in [7], in test [8] and in [10].
`CC[C@H]1CC[C@H](NCc2cc3c(cc2OC)[C@H]2C[C@H]2C(=O)N3C)[C@H](c2ccccc2)N1`: the call in [1], in [2], in test [3], in test [4], in test [5] and in test [6] was inactive. Besides, the call in test [7] and in test [8] was inactive. For the same compound, in test [10], the AC50 was 72.5 µM (active).
With `Cc1ccc(N)cc1O`, the compound was classed as inactive in [1], in test [2], in [3], in test [4], in test [5] and in [7]. Moreover, the outcome in test [8] and in test [9] was inactive. Further, the half-maximal activity concentration (AC50) in [6] is 0.917 µM (active); in test [10], 10.5 µM (active).
For the compound `CCC(C)(C)C(=O)O[C@H]1C[C@@H](C)C=C2C=C[C@H](C)[C@H](CC[C@@H]3C[C@@H](O)CC(=O)O3)[C@H]21`, the concentration at half-maximal activity (AC50) in test [1] is 2.85 µM (active); in test [3] it was 123 µM (active); in [5], 2.96 µM (active); in [6] it was 105 µM (active); in test [7], 3.97 µM (active); in [8] it was 89.3 µM (active). The half-maximal activity concentration (AC50) in test [10] was 26.8 µM (active). Besides, the compound was called inactive in [2], in test [4] and in [9].
`CC[C@H]1OC(=O)[C@H](C)[C@@H](O[C@H]2C[C@@](C)(OC)[C@@H](O)[C@H](C)O2)[C@H](C)[C@@H](O[C@@H]2O[C@H](C)C[C@H](N(C)C)[C@H]2O)[C@](C)(O)C[C@@H](C)C(=O)[C@H](C)[C@@H](O)[C@]1(C)O`: the compound was called inactive in [1], in [2], in test [3], in test [4], in test [5] and in test [6]. Moreover, the result in test [7], in [8], in test [9] and in [10] was inactive.
Consider `CCNc1ccccc1`, for which the compound was called inactive in test [1], in test [2], in test [3], in test [4], in test [5] and in test [6]. For the same compound, the outcome in test [7], in test [8], in [9] and in test [10] was inactive.
`Cc1[nH]cnc1C[C@H]1CCc2c(C)c3ccccc3n2C1=O`: the concentration at half-maximal activity (AC50) is 146 µM (active) in test [1]; 55.7 µM (active) in test [3]; 97 µM (active) in test [8]; 69.7 µM (active) in test [9]; 24.5 µM (active) in test [10]. The outcome in test [2], in test [4], in test [5], in [6] and in [7] was inactive.
Take `CN(C)c1ccc(Cc2ccc(N(C)C)cc2)cc1`: the result in [1], in test [2], in test [3], in test [4], in [5] and in test [7] was inactive. Moreover, in [8], the compound was called inactive. The concentration at half-maximal activity (AC50) in [6] is 55.9 µM (active); in test [9], 50.8 µM (active); in [10] it was 45.2 µM (active).
In the case of `COC(=O)CC(=O)OC`, the compound was called inactive in [1], in test [2], in [3], in test [4], in test [5] and in test [6]. For the same compound, the result in test [7], in test [8], in test [9] and in test [10] was inactive.
Take `CCCCC(CC)COC(=O)CCCCCCCCC(=O)OCC(CC)CCCC` (stereo unspecified): the outcome in [1], in [2], in test [6] and in [7] was inactive. For the same compound, the AC50 in test [3] is 117 µM (active); in [4], 128 µM (active); in test [5] it was 68.5 µM (active); in test [8] it was 108 µM (active); in test [9], 170 µM (active); in [10], 100 µM (active).
Consider `CCOC(=O)CC(CC(=O)OCC)(OC(C)=O)C(=O)OCC`, for which the result in test [1], in [2], in [3], in test [4], in test [5] and in test [6] was inactive. Further, the outcome in [7] and in test [8] was inactive. Further, in [10], the concentration at half-maximal activity (AC50) is 45.8 µM (active).
Turning to `Clc1nc(Cl)c(Cl)c(Cl)c1Cl`, the AC50 is 40 µM (active) in [1]; 45 µM (active) in test [3]; 77.3 µM (active) in test [5]; 102 µM (active) in test [7]; 38.6 µM (active) in [8]; 20 µM (active) in test [9]. In [10], the AC50 is 72 µM (active). In addition, the call in test [2], in [4] and in test [6] was inactive.
